This is an account of results in PubChem BioAssay AID1508624 (National Center for Advancing Translational Sciences (NCATS), 2021).

The structures appear in SMILES notation. In all, about 48,000 compounds went through this assay and about 120 (0.25%) were called active. Not shown: some 4% with an inconclusive outcome. For the sample, actives were picked, then their nearest neighbours and some compounds at random. Unmarked numbers belong to inactive results. Calls come from the whole dose curve; as a rule, active = well fitted activation curve with a large enough effect; inconclusive = small, poorly fitted or top-dose-only effect, or another doubt; inactive = no such curve, though single readings can be large or run the other way.
Potency is the fitted concentration of half-maximal effect.

This test is described as follows: Primary qHTS for Identification of Small Molecule Activators of Huntingtin-Antisense Promoter Activity. Note: nearly all actives have a fitted effect of over 55% in size. The settings on record: HEK293 HTT-AS promoter firefly luciferase reporter, 24 h; series mostly up to 57.5 µM; activity change, positive = activation: at the top concentration. From the text:
Assay Provider: Russell L. Margolis M.D.
Department Neurology, Johns Hopkins University School of Medicine, Baltimore, MD
Huntington's Disease (HD) is a neurodegenerative disorder caused by a CAG repeat expansion in exon 1 of huntingtin (HTT). While there are currently no disease-modifying treatments for HD, recent efforts have focused on development of nucleotide-based therapeutics to lower HTT expression. As an alternative to siRNA or oligonucleotide methods, we hypothesized that suppression of HTT expression might be accomplished by small molecules that either (1) directly decrease HTT expression by suppressing HTT promoter activity or (2) indirectly decrease HTT expression by increasing the promoter activity of HTT-AS, the gene antisense to HTT that appears to inhibit expression of HTT.
We developed and employed a high throughput screen for modifiers of HTT and HTT-AS promoter activity using luminescent reporter HEK293 cells; of the 52,041 compounds tested, we identified 898 replicable hits. We used a rigorous stepwise approach to assess compound toxicity and the capacity of the compounds to specifically lower huntingtin protein in 5 different cell lines, including HEK293 cells, HD lymphoblastoid cells, mouse primary neurons, HD iPSCs differentiated into cortical-like neurons, and HD hESCs. We found no compounds which were able to lower huntingtin without lowering cell viability in all assays, though the potential efficacy of a few compounds at non-toxic doses could not be excluded.
SEQUENCE No. (1, 2, 3, etc.); […] (e.g., Cells, Incubation, Reagent, etc.); VALUE and DESCRIPTION.
1; Reagent; 4 uL; 2,500 Hek293 luciferase reporter cells per wells
3; Compound; 23 nL; Control inhibitor / compound library
5; Reagent; 2.5 uL; Firefly Luc reagent; Dual-Glo Luciferase Reporter Assay System (Promega)
6; Time; 10 min; room temperature incubation
7; Detection; Luminescence; FLuc
NOTES (numbers refer to sequence above)
1; High-throughput screening, measuring luminescence from a Hek293 luciferase reporter, was performed in 1,536 well white-walled tissue-culture treated plates. 2,500 cells were plated in 4 µL of Opti-MEM per well using a Multidrop Combi Reagent Dispenser (ThermoFisher).
2; Assay plates were cultured for 24 hours.
3; Control inhibitor (PTC124; final concentration of 50 uM) and compound library (at final concentrations of 460 nM - 57.5 uM) were added to the assay plate using the Kalypsis Pintool Robotic System equipped with 1536 pinheads.
4; Cells were then incubated for 24 hours at 37 degrees C prior to luminescence measurements.
5; In all cases, luminescence was measured using the Dual-Glo Luciferase Reporter Assay System (Promega) following the manufacturer's instructions.
6; Room temperature incubation.
7; Luminescence signal was obtained using the PerkinElmer ViewLux plate reader. Results were normalized to vehicle control (0% activity) and zero RLU (-100% activity).
(In qHTS, concentration-response curves come from the screen itself.)
Turning to `CC(C)CCNC(=O)CSc1nc2ccccc2nc1Cc1ccc(Cl)cc1`, the “activity change, positive = activation” value is -6.39% (inactive).

In the case of `CC(C)(C)c1ccc(C(=O)NCC(c2ccc(Cl)cc2)N2CCOCC2)cc1` (stereo not drawn), the “activity change, positive = activation” value was -34.2% (inactive).

Turning to `CCOC(=O)c1c(NC(=O)Cc2coc3ccc(CC)cc23)sc2c1CCC2`, the “activity change, positive = activation” value is -19.1% (inactive).

As for `COc1ccc(Cl)cc1NC(=O)CSc1nc2ccccc2c2nc(-c3ccccc3)nn12`, the “activity change, positive = activation” value is -1.33% (inactive).

On to `COc1ccc(-c2cn3nc(N4CCC(C(=O)Nc5cccc(C)c5C)CC4)sc3n2)cc1`, for which the “activity change, positive = activation” value was -3.6% (inactive).

Regarding `COc1cc(-c2nnn(CC(=O)NCc3ccccc3)n2)cc(OC)c1OC`, the “activity change, positive = activation” value was -17.2% (inactive).

Consider `COc1cccc(NC(=O)N(Cc2cn(C)c3ccccc23)C2CCCCCC2)c1`, for which the “activity change, positive = activation” value is -30.5% (inactive).

Regarding `O=C(CN1C(=O)COc2ccc(S(=O)(=O)N3CCOCC3)cc21)N1CCN(c2cccc(Cl)c2)CC1`, the “activity change, positive = activation” value is -14.6% (inactive).

Turning to `COc1ccc(-c2nc(CN3CCC(C(=O)NCc4ccccc4)CC3)c(C)o2)cc1OC`, the “activity change, positive = activation” value was -3.36% (inactive).

As to `CCOc1ccc(N(CC)S(=O)(=O)N2CCCC(C(=O)NCc3ccc(SC)cc3)C2)cc1` (stereo not drawn), the “activity change, positive = activation” value was -54.2% (inactive).

On to `CCCC(=O)N1CCN(c2nc3c(OC)ccc(C)c3s2)CC1`, for which the “activity change, positive = activation” value is -10.6% (inactive).

As to `Cc1ccc(S(=O)(=O)N(Cc2nc(-c3ccc(Cl)cc3)no2)C2CCCCC2)cc1`, the “activity change, positive = activation” value was -26.2% (inactive).

`CCOC(=O)c1cccc(NS(=O)(=O)c2cn(C)c(C)n2)c1`: the “activity change, positive = activation” value was -13.7% (inactive).

Consider `COc1ccc(CNC(=O)COCc2cc(-c3cccs3)on2)cc1OC`, for which the “activity change, positive = activation” value was -12% (inactive).

For `COc1ccc(C(=O)Nc2ccc(-n3nncc3-c3ccccc3)cc2)cc1OC`, the “activity change, positive = activation” value was -6.93% (inactive).

Turning to `CCOc1ccc(NC(=O)CC2C(=O)N(c3cccc(OC)c3)C(=O)N2C2CCCCC2)cc1` (stereo not drawn), the “activity change, positive = activation” value is -6.38% (inactive).

With `COC(=O)c1cc(Cl)c(NC(C)=O)cc1OC`, the “activity change, positive = activation” value is 3.75% (inactive).

For `COc1cccc(C(=O)Nc2ccc3oc(-c4ccc5ccccc5c4)nc3c2)c1`, the “activity change, positive = activation” value was 17.6% (inactive).

`CCCc1nn2c(=O)cc(COC(=O)c3ccc(NC(=O)COc4ccc(F)cc4)cc3)nc2s1`: the “activity change, positive = activation” value is -14.4% (inactive).

For the compound `COc1ccccc1N1CCN(C(CNC(=O)C(=O)NCc2ccc(C)cc2)c2cccnc2)CC1` (stereo not drawn), the “activity change, positive = activation” value was -57.5% (inactive).

In the case of `COc1ccc(Cn2c(C(=O)O)c(CNCc3cccc(OC)c3)c3ccc(C)cc32)cc1`, the “activity change, positive = activation” value is -54.6% (inactive).

As for `CCCC(=O)Nc1cc(C(=O)NCc2ccc(OC)cc2)ccc1S(=O)(=O)c1ccc(Cl)cc1`, the “activity change, positive = activation” value was 1.22% (inactive).

Turning to `COc1ccc(-c2nc3ccc(C(=O)NCc4ccc(C)cc4)cc3nc2-c2ccc(OC)cc2)cc1`, the “activity change, positive = activation” value is -8.79% (inactive).

Consider `CC(C)CNc1ccnc(NCc2csc(-c3ccccc3)n2)n1`, for which the “activity change, positive = activation” value is -89.5% (inactive).

As for `CN(Cc1ccccc1)C(=O)CCS(=O)(=O)c1cc(Br)cc2c1N(C(=O)C1CC1)CC2`, the “activity change, positive = activation” value is -15% (inactive).

With `CCOc1ccc(NC(=O)c2c(NC(=O)Cc3ccccc3)sc3c2CCC(C)C3)cc1` (stereo not drawn), the “activity change, positive = activation” value is -28.3% (inactive).

Consider `NCC[C@H](O)C(=O)N[C@@H]1C[C@H](N)[C@@H](O[C@H]2O[C@H](CN)[C@@H](O)[C@H](O)[C@@H]2O)[C@H](O)[C@@H]1O[C@H]1O[C@H](CO)[C@@H](O)[C@H](N)[C@@H]1O`, for which the activity change, positive = activation is -2.89% [at 0.74 µM, percent change from vehicle, -100% = no light].

As to `COc1cccc(-n2cc(C(=O)NCc3cccc(Cl)c3)c3ccccc3c2=O)c1`, the “activity change, positive = activation” value is -25.7% (inactive).

Consider `COc1cc2ccccc2cc1C(=O)Nc1cccc(-c2nc3ccccc3o2)c1`, for which the activity change, positive = activation was 4.7% [at 11.5 µM, percent change from vehicle, -100% = no light].

As for `COc1cccc(CNC(=O)Cn2ncn3c(cc4ccccc43)c2=O)c1`, the “activity change, positive = activation” value is 4.19% (inactive).

Take `CCN(CC)CCNc1ncnc2c1cnn2-c1cc(Cl)ccc1C`: the “activity change, positive = activation” value was -12% (inactive).

On to `CCCN(C(=O)Cn1cc(S(=O)(=O)N2CCN(c3ccccc3F)CC2)c2ccccc2c1=O)c1cccc(C)c1`, for which the “activity change, positive = activation” value was -11.8% (inactive).

Take `COc1ccc(CC(=O)N2CC(=O)Nc3ccc(Br)cc3C2c2ccc(F)cc2)cc1OC` (stereo not drawn): the “activity change, positive = activation” value was -15.1% (inactive).

Regarding `COc1ccc(Cn2ccnc2SCC(=O)NCc2ccco2)cc1`, the “activity change, positive = activation” value is 1.47% (inactive).

In the case of `COc1ccc(-c2nnc(SCC(=O)Nc3ccccc3C)o2)cc1OC`, the “activity change, positive = activation” value is -4.55% (inactive).

For the compound `COc1ccc(CN2C(=O)C(NC(=O)c3cccc(C)c3)(C(F)(F)F)N=C2c2ccccc2)cc1` (stereo not drawn), the “activity change, positive = activation” value was -24% (inactive).

As to `CC(C)c1ccc(C2CC(=O)N3CN(C4CCCCC4)CSC3=C2C#N)cc1` (stereo not drawn), the “activity change, positive = activation” value was -23% (inactive).

As for `Cc1ccc(C)c(N2CCN(CCCNC(=O)Nc3ccc(Cl)cc3)CC2)c1`, the “activity change, positive = activation” value was -32.1% (inactive).

Consider `Cc1ccc(-c2nnc(SCc3ccccc3C)o2)cc1`, for which the Potency was 14.1 µM (active).

As to `CCOC(=O)c1oc2ccc(S(=O)(=O)n3nc(-c4ccccc4OC)cc3N)cc2c1C`, the “activity change, positive = activation” value is -34% (inactive).

As for `Cc1ccc(OC(=O)CSc2nnc(-c3cccs3)o2)cc1`, the “activity change, positive = activation” value is 18.6% (inactive).

As for `CCCNC(=O)C1CCN(c2nc3ccc(C)cc3[nH]2)CC1`, the “activity change, positive = activation” value is 22.1% (inactive).

For the compound `Cc1cc(C)cc(OCC(=O)Nc2c(C(=O)c3ccccc3)oc3ccccc23)c1`, the “activity change, positive = activation” value was -4.18% (inactive).
